Assay results published in PubChem BioAssay (NCATS).
Inconclusive results are not listed. Activity calls are given as the source filed them. Calls come from the whole dose curve; as a rule, active = well fitted inhibition curve with a large enough effect; inconclusive = small, poorly fitted or top-dose-only effect; inactive = flat fitted curve, though single readings scatter.

biological target: Glutathione peroxidase 1 (Homo sapiens) (UniProt P07203); assay: Primary qHTS Assay for Inhibitors of Recombinant Selenoprotein Glutathione Peroxidase 1 (GPX1) (AID 1845191); conditions: recombinant GPX1, GR-coupled NADPH fluorescence, 15 min; series mostly up to 48.8 µM; activity, negative = inhibition: at the top concentration; note: nearly all actives have a fitted effect of over 65% in size
Sequence (P07203 whole entry, looked up): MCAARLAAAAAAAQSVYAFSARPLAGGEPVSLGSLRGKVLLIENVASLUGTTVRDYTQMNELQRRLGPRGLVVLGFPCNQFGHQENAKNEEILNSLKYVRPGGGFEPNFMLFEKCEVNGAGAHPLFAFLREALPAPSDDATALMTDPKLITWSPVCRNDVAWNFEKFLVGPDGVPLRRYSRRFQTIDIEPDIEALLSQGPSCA
How it was run: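 GPX1 10 nM, GR 100 nM, GSH 1 mM, NADPH 0.5 mM, CHP 0.5 mM (final). 30-min cpd preincubation, RT. Ex340/Em450 read t=0, t=15 min.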
% is set by controls: 0 for no effect and ±100 for the full control effect; potency is the fitted concentration of half-maximal effect.

Row | SMILES | activity, negative = inhibition | Potency | outcome
1 | Nc1nc2c(ncn2[C@@H]2O[C@H](CO)[C@@H](O)[C@@H]2O)c(=O)[nH]1 | -14.6% (inactive) | – | –
2 | CN(CCCOc1ccc(Cc2ccccc2)cc1)CCC(=O)O | – | inactive | –
3 | Cc1onc(-c2c(F)cccc2Cl)c1C(=O)N[C@@H]1C(=O)N2[C@@H]1SC(C)(C)[C@@H]2C(=O)O | -21.6% (inactive) | – | –
4 | OCC1O[C@H](O)C(Cl)C(O)C1O (stereo partly specified) | -19.5% (inactive) | – | –
5 | O=C(Nc1ccccc1)c1cc([N+](=O)[O-])ccc1Cl | – | – | inactive
6 | CCCCN(CC)c1nc(C)nc2c1c(C)cn2-c1c(C)cc(C)cc1C | – | inactive | –
7 | CCCCCCCCc1ccc(-c2ccc(C(=O)O)cc2)cc1 | 4.65% (inactive) | – | –
8 | O=C(CCCCCN1CCN(c2ccccc2-c2ccccc2)CC1)NC1CCCc2ccccc21 (stereo unspecified) | – | – | inactive
9 | CN1CC(=O)N/C1=N/C(=O)Nc1cccc(Cl)c1 | -7.05% (inactive) | – | –
10 | CCCCCCCCCCCCCCCC(=O)OC(CC(=O)O)C[N+](C)(C)C (stereo unspecified) | 0.914% (inactive) | – | –
11 | CN1CCc2ccccc2Cc2[nH]c3ccccc3c2CC1 | 2.16% (inactive) | – | –
12 | Cn1ncc(S(=O)(=O)Cc2ccccc2)c(Br)c1=O | -29.5% (inactive) | – | –
13 | COc1cc(OC)cc(-c2cc3cnc(N)nc3nc2NC(=O)NC(C)(C)C)c1 | – | – | inactive
14 | CC[C@@H](C)[C@H]1O[C@]2(CC[C@@H]1C)C[C@@H]1C[C@@H](C/C=C(\C)[C@@H](O[C@H]3C[C@H](OC)[C@@H](O[C@H]4C[C@H](OC)[C@@H](O)[C@H](C)O4)[C@H](C)O3)[C@@H](C)/C=C/C=C3\CO[C@@H]4[C@H](O)C(C)=C[C@@H](C(=O)O1)[C@]34O)O2 | – | inactive | –
15 | O=C(O)CC1CC(c2ccccc2)=NO1 (stereo unspecified) | – | – | inactive [at 15.3 µM]
16 | CC(=O)O[C@H]1C[C@@]2(C)[C@@H](C[C@@H](O)[C@H]3[C@@]4(C)CC[C@@H](O)[C@@H](C)[C@@H]4CC[C@@]32C)/C1=C(\CCC=C(C)C)C(=O)O | – | – | inactive
17 | Nc1nc(Cl)nc2c1ncn2[C@@H]1O[C@H](COP(=O)(O)OP(=O)(O)OP(=O)(O)O)[C@@H](O)[C@H]1O | -12.4% (inactive) | – | –
18 | COc1ccc(-c2cc(=O)c3c(O)c(OC)c(OC)cc3o2)cc1O | – | – | inactive

Row | SMILES | activity, negative = inhibition | Potency | outcome
19 | CN1CCc2cc(NC(=O)Nc3cccnc3)ccc21 | 0.245% (inactive) | – | –
20 | O=C(O)c1cc(=O)c2c(Cl)cc(Cl)cc2[nH]1 | -7.86% (inactive) | – | –
21 | O=Nc1ccc2oc(=O)ccc2c1 | – | – | inactive
22 | CN(C)CCn1nnnc1SCC1=C(C(=O)O)N2C(=O)[C@@H](NC(=O)Cc3csc(N)n3)[C@H]2SC1 | – | 4.53 µM (active) | –
23 | Cc1cn([C@H]2CC(N=[N+]=[N-])[C@@H](CO)O2)c(=O)[nH]c1=O (stereo partly specified) | -17% (inactive) | – | –
24 | O=C1NC(O)=NC1(c1ccccc1)c1ccccc1 | -17.3% (inactive) | – | –
25 | CN=c1nc(-c2ccccc2)n(-c2ccccc2)s1 | -15.4% (inactive) | – | –
26 | CN(C)c1nc(N)c(C(=O)N=C(N)N)nc1Cl | -27.3% (inactive) | – | –
27 | CNc1ncnc2c1ncn2[C@@H]1O[C@H](CO)[C@@H](O)[C@H]1O | -4.8% (inactive) | – | –
28 | Oc1ccccc1O | – | – | inactive
29 | CCNc1nc2c(ncn2[C@H]2C[C@H](O)[C@@H](CO)O2)c(=O)[nH]1 | – | inactive | –
30 | COc1ccc(/C=C/c2nc(NCCCN(C)C)c3ccccc3n2)cc1 | – | – | inactive
31 | O=C(/C=C/c1ccc(O)c(O)c1)OCCc1ccccc1 | -3.35% (inactive) | – | –
32 | CC(C(=O)O)c1ccc(C(=O)c2cccs2)cc1 (stereo unspecified) | 0.681% (inactive) | – | –
33 | CN(C)C(N)=NCCC[C@H](N)C(=O)O | – | – | inactive
34 | NC(CCCP(=O)(O)O)C(=O)O (stereo unspecified) | -19.6% (inactive) | – | –
35 | CC(C)(NS(=O)(=O)c1ccc(Oc2ccc(F)cc2)cc1)C(=O)NO | – | – | inactive
36 | NS(=O)(=O)c1ccc(-n2nc(C(F)(F)F)cc2-c2ccc(Cl)cc2)cc1 | – | inactive | –
